KB-V1 cytotox = qHTS assay for MDR1-selective chemotherapeutics: Primary screen using the drug-selected MDR subline cells KB-V1. 3.4% of 400,000 active. AID 1347076, 2019. KB-V1 MDR cells viability, CellTiter-Glo, 72 h. Potency, µM (doses to about 46.1 µM), actives largely listed as cytotoxic; further: on the % scale 0 is the no-effect control and ±100 the full control effect; nearly all actives have a fitted effect of over 60% in size
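Cytotoxicity via CellTiter-Glo luminescence after 72 h compound exposure at 37 degrees C. Cells: drug-selected KB-V1 line, DMEM phenol-red free plus 10% FBS. Compounds tested at multiple concentrations; normalized data fitted to concentration-effect curves.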
SW480 rerep = A quantitative high throughput screen for small molecules that induce DNA re-replication in SW480 colon adenocarcinoma cells; 1.8% of 340,000 active; AID 624297, 2012; SW480 DNA re-replication, Hoechst DNA content imaging, 48 h; Potency, µM (highest dose often 46.1 µM), for the others: top-dose re-replication activation, most hits filed as activators; further: % of control where 0% means no effect; nearly all actives have a fitted effect of over 55% in size
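Compounds, transferred as 23 nL by pin tool, were incubated with cells for 48 hr; DNA content per nucleus was then quantified by Hoechst staining and fluorescence plate imaging.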
PINK1 expr mod = A Quantitative High throughput Screen to Identify Chemical Modulators of PINK1 Expression. PINK1 immunofluorescence, high-content cytometry, 24 h. Potency, µM (doses to about 76.6 µM), inactives show at the highest dose activation (PINK1 increase), actives largely listed as activators. 0.2% of 410,000 active. AID 624263, 2012; active means well fitted activation curve with a large enough effect; inconclusive means small, poorly fitted or top-dose-only effect; cell line not stated here; further: % of control where 0% means no effect; nearly all actives have a fitted effect of over 65% in size
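PINK1 protein level read as immunofluorescence by microplate cytometer in a fixed, stained stable cell line after 24 h exposure to five compound concentrations, with CCCP as control.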
PTAP TSG101 blk = qHTS Assay for Iinhibitors of HIV-1 Budding by Blocking the Interaction of PTAP/TSG101; Tumor susceptibility gene 101 protein (Homo sapiens), Q99816; Fluorescence polarization, FITC-PTAP peptide / Tsg101 binding; Potency, µM (doses to about 115 µM), for inactives: at the highest dose activity change, negative = inhibition, most hits filed as inhibitors; 340,000 tested, under 10 active; AID 493005, 2010; active means well fitted inhibition curve with a large enough effect in the main read-out, with a control signal flat, not every such curve was filed as active; inconclusive means small, poorly fitted or top-dose-only effect, or effect the other way, or a change in a side signal; inactive means no such curve, though single readings can be large or run the other way; further: % of control where 0% means no effect
Target sequence (Q99816 whole entry, looked up): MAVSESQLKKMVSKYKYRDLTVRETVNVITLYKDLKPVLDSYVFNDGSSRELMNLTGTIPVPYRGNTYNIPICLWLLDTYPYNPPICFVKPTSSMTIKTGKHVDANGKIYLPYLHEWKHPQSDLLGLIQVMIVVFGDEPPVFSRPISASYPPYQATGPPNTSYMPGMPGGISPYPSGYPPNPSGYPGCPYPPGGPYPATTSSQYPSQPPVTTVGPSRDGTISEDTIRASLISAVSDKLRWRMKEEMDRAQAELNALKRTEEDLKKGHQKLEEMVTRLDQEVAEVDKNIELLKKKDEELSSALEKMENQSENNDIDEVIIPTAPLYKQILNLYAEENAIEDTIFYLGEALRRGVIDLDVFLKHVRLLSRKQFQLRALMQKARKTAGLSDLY
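Steps: Tsg101 binding domain dispensed (10 uM final), compounds pinned in DMSO, FITC-labeled PTAP-motif peptide added (50 nM final); after 20 min binding at room temperature, polarization measured.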
KB-3-1 tox = qHTS assay for MDR1-selective chemotherapeutics: Primary screen using the parental adenocarcinoma cell KB-3-1 | KB-3-1 viability, CellTiter-Glo ATP luminescence, 72 h | Potency, µM (titrated, usually from 46.1 µM), actives largely listed as cytotoxic | 1.4% of 400,000 active | AID 1347075, 2019; further: on the % scale 0 is the no-effect control and ±100 the full control effect; nearly all actives have a fitted effect of over 60% in size
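Screening of KB-3-1 cells (DMEM, 10% FBS, phenol-red free) ran from lowest to highest compound concentration; after 72 h at 37 °C viability was read luminescently and curves fitted.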
MCF10A rerep = A quantitative high throughput screen for small molecules that induce DNA re-replication in MCF 10a normal breast cells | MCF 10A DNA re-replication, Hoechst nuclear intensity, 48 h | Potency, µM (titrated, usually from 46.1 µM), for inactives: at the top dose activity, positive = re-replication, usual class: activators | 2.9% of 350,000 active; further: % of control where 0% means no effect; nearly all actives have a fitted effect of over 50% in size
* marks the source's active call; other numbers are inactive results; [ ] = remark or other dose. This is a sample that favours compounds with a hit; in the whole collection about 6.8% have one here. Unless noted, the call rests on the fitted dose curve; in most records, active means well fitted curve in the direction sought with a large enough effect; inconclusive means small, poorly fitted or top-dose-only effect, or another doubt; inactive means no such curve, though single readings can be large; an effect the other way counts as inactive or inconclusive. Potency means the concentration at half of the fitted maximal effect.

What do the screens show for `C=C1C(O)(c2ccccc2)C2CC[N+]1(C)CC2` (stereo not drawn)?
KB-V1 cytotox: inactive; SW480 rerep: 1.2µM*; PINK1 expr mod: 2%[38.3 µM]; PTAP TSG101 blk: -3%; KB-3-1 tox: inactive; MCF10A rerep: inconclusive

How did CO[C@@H](COC(N)=O)C1=C(N2CC2)C(=O)C(C)=C(N2CC2)C1=O do in these assays?
SW480 rerep: inconclusive; MCF10A rerep: 4.7µM*

Results for Cc1cc(=O)oc2cc3c(cc12)CCCN3 ?
KB-V1 cytotox: inactive; SW480 rerep: inconclusive; PINK1 expr mod: 0%; PTAP TSG101 blk: -1%; KB-3-1 tox: inactive; MCF10A rerep: 7.3µM*

What do the screens show for `CCN1C(=O)c2ccccc2Sc2ccc(C(=O)N3CCC4(CC3)OCCO4)cc21`?
KB-V1 cytotox: inactive; SW480 rerep: -7%; PINK1 expr mod: -2%; PTAP TSG101 blk: -2%; KB-3-1 tox: inactive; MCF10A rerep: 1%

How did CCOC(=O)N(CC)c1ccc(C(O)(C(=O)OCC)C(F)(F)F)cc1 (stereo not drawn) do in these assays?
KB-V1 cytotox: inactive; SW480 rerep: -17%; PINK1 expr mod: 0%; PTAP TSG101 blk: -2%; KB-3-1 tox: inactive; MCF10A rerep: -15%

How did O=C1NC(=O)C(Cc2ccccc2)(Cc2ccccc2)C(=O)N1Cc1ccccc1 do in these assays?
KB-V1 cytotox: 16µM*; SW480 rerep: inconclusive; PINK1 expr mod: -4%; PTAP TSG101 blk: 1%; KB-3-1 tox: inconclusive; MCF10A rerep: inconclusive

What do the screens show for `O=C(/C=C/c1ccc2c(c1)OCO2)c1c(O)n(CCc2ccccc2)c(=O)[nH]c1=O`?
KB-V1 cytotox: 13µM*; SW480 rerep: inconclusive; PINK1 expr mod: -2%; PTAP TSG101 blk: inconclusive; KB-3-1 tox: inconclusive; MCF10A rerep: 12µM*

What do the screens show for `O=Cc1cn(Cc2c(F)cccc2Cl)c2ccccc12`?
KB-V1 cytotox: 16µM*; SW480 rerep: -20%; PINK1 expr mod: 7%; PTAP TSG101 blk: -3%; KB-3-1 tox: inconclusive; MCF10A rerep: inconclusive

What do the screens show for `O=C(CCl)NN=C(c1ccccc1)c1ccccc1`?
KB-V1 cytotox: inactive; SW480 rerep: inconclusive; PINK1 expr mod: 19%; PTAP TSG101 blk: 2%; KB-3-1 tox: inconclusive; MCF10A rerep: 15µM*

Results for N#Cc1cc2c(nc1SCC(=O)Nc1cc(Cl)ccc1Cl)C1CCN2CC1 ?
KB-V1 cytotox: 4.1µM*; SW480 rerep: inconclusive; PINK1 expr mod: 12%[38.3 µM]; PTAP TSG101 blk: -5%; KB-3-1 tox: inconclusive; MCF10A rerep: 0.58µM*

Results for N#Cc1cc2c(nc1SCC(=O)Nc1ccc(Cl)c(C(F)(F)F)c1)C1CCN2CC1 ?
PINK1 expr mod: 1%

Results for Cc1cc(C(C#N)c2ccc(Cl)cc2)c(Cl)cc1NC(=O)c1cc(I)cc(I)c1O (stereo not drawn) ?
KB-V1 cytotox: inactive; SW480 rerep: inconclusive; PINK1 expr mod: 14µM*; PTAP TSG101 blk: -5%; KB-3-1 tox: inactive; MCF10A rerep: inconclusive

How did Cc1ccccc1CN1Cc2cnnn2-c2ccccc2C1C#N (stereo not drawn) do in these assays?
KB-V1 cytotox: inconclusive; SW480 rerep: inconclusive; PINK1 expr mod: -2%; PTAP TSG101 blk: -2%; KB-3-1 tox: inconclusive; MCF10A rerep: 6.5µM*

What do the screens show for `COc1cc(/C=C/c2nc3ccccc3c(=O)n2-c2ccc(Br)c(C)c2)ccc1O`?
KB-V1 cytotox: inconclusive; PINK1 expr mod: 5%; KB-3-1 tox: inconclusive

What do the screens show for `CNC(C)C(O)c1ccc(O)cc1` (stereo not drawn)?
SW480 rerep: 0%; MCF10A rerep: 7%

What do the screens show for `CC(=O)c1ccc2c(c1)C1C(Cl)C(Sc3ccccc3[N+](=O)[O-])CC1C(C(=O)O)N2` (stereo not drawn)?
KB-V1 cytotox: 10µM*; SW480 rerep: 1%; PINK1 expr mod: 6%; PTAP TSG101 blk: 2%; KB-3-1 tox: inactive; MCF10A rerep: -44%

How did COc1ccc(CN2CCN(Cc3ccccc3)CC2)c(OC)c1 do in these assays?
KB-V1 cytotox: 23µM*; SW480 rerep: 17%; PINK1 expr mod: 0%[38.3 µM]; KB-3-1 tox: inactive; MCF10A rerep: inconclusive

How did COc1ccc(-n2c(-c3ccc(C)cc3)nc3ccccc3c2=O)cc1 do in these assays?
KB-V1 cytotox: inactive; SW480 rerep: -16%; PINK1 expr mod: 1%; PTAP TSG101 blk: 1%; KB-3-1 tox: inactive; MCF10A rerep: 6%

What do the screens show for `O=C(Cc1cc(=O)oc2cc(O)ccc12)NN=Cc1ccc(N(CCCl)CCCl)cc1`?
KB-V1 cytotox: inactive; SW480 rerep: inconclusive; PINK1 expr mod: -2%; PTAP TSG101 blk: -9%; KB-3-1 tox: inactive; MCF10A rerep: inconclusive

What do the screens show for `Cc1nn(-c2ccccc2)c2c1P(=O)(O)/C(=C1\N(C)c3ccccc3C1(C)C)C=N2`?
KB-V1 cytotox: inactive; SW480 rerep: 7%; PTAP TSG101 blk: -10%; KB-3-1 tox: inactive; MCF10A rerep: 12µM*

Results for O=C1NC(=O)C(CCc2ccncc2)(CCc2ccncc2)C(=O)N1Cc1ccccc1 ?
KB-V1 cytotox: inactive; SW480 rerep: -2%; PINK1 expr mod: 4%; PTAP TSG101 blk: -1%; KB-3-1 tox: inactive; MCF10A rerep: -3%

Results for CS(=O)(=O)N1CCC2(CCCN(Cc3ccncc3)C2)CC1 ?
PINK1 expr mod: 0%

How did CCOC(=O)CC1c2ccccc2-n2nncc2CN1Cc1ccc(OC)cc1 (stereo not drawn) do in these assays?
KB-V1 cytotox: inconclusive; SW480 rerep: -2%; PINK1 expr mod: 0%; PTAP TSG101 blk: 2%; KB-3-1 tox: inactive; MCF10A rerep: inconclusive

Results for CC1CCN(C(=O)c2ncn(C)c2C(=O)N2CCC(C)CC2)CC1 ?
KB-V1 cytotox: inactive; SW480 rerep: -5%; PINK1 expr mod: -1%; PTAP TSG101 blk: -1%; KB-3-1 tox: inactive; MCF10A rerep: 5%

Bioassay records deposited in PubChem BioAssay by National Center for Advancing Translational Sciences (NCATS).
